# In PubChem BioAssay AID488859 (Sanford-Burnham Center for Chemical Genomics, 2010):
# The whole screen tested about 1,400 compounds, of which about 970 (69%) were called active. Another 5% or so got no clear call; they are omitted. Rule as the data show it: active = inhibition above about 45%; inconclusive = no clear call, values can overlap the other calls; inactive = below that. So high a share suggests a set chosen from earlier hits. A selection follows.
# Molecular target: Ubiquitin-conjugating enzyme E2 N (Homo sapiens) (UniProt P61088)
# Assay: UBC13 polyubiquitination inhibitors, single-point retest, confirmation, biochemical, TR-FRET, single concentration (AID 488859)
# Conditions: at 10 µM, stronger effect = higher value
# Sequence of Ubiquitin-conjugating enzyme E2 N (Homo sapiens) (P61088 whole entry, looked up): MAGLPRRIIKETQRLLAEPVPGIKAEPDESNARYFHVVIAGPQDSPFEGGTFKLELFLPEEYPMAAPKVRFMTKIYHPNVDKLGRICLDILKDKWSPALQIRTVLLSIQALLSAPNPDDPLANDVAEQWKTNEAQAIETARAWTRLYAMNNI
row,SMILES,inhibition
1,CNCC(O)c1cc(F)c(OCc2ccccc2)c(OCc2ccccc2)c1F (stereo unspecified),50.4% (active)
